# Source: the supplement of paper PMC6555819
# How the values were obtained:
# Assay in all cases: PBM binding z-score (relative to random genomic background probes); higher = stronger binding; sequences stand for … in GC…GCGATTGACAGCGTAGAATGAAGG
# [1] = system: FXR:RXRa (NR concentration 270 nM, RXRa partner concentration 90 nM)
# Summary of the method: (§1)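 The probes on custom Agilent 4×180K protein-binding microarrays were double-stranded, with 34-nt variable regions bearing direct-repeat seeds, single-nucleotide variants, half-site ablations and random human genomic background sequences. Incubation lasted 1 h with ligand-free nuclear receptor dimers in PBS pH 7.4, 2% milk, 0.02% Triton X-100, 1 mM DTT, 0.2 mg/mL BSA and 0.4 mg/ml salmon testes DNA. Antibodies against each partner (one per run) detected bound dimers, and fluorescence scans were regression-normalized. Binding z-scores take the random background probes as reference.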
# [2] = system: LXRa:RXRa (NR concentration 270 nM, RXRa partner concentration 90 nM)
# Summary of the method: as §1
# [3] = system: LXRa homodimer (NR concentration 270 nM)
# Summary of the method: as §1
# [4] = system: LXRb:RXRa (NR concentration 270 nM, RXRa partner concentration 90 nM)
# Summary of the method: as §1
# [5] = system: LXRb homodimer (NR concentration 270 nM)
# Summary of the method: as §1
# [6] = system: PPARa:RXRa (NR concentration 270 nM, RXRa partner concentration 90 nM)
# Summary of the method: as §1
# [7] = system: PPARg:RXRa (NR concentration 180 nM, RXRa partner concentration 90 nM)
# Summary of the method: as §1
# [8] = system: PPARg:RXRa 270nM:90nM, anti-RXR (NR concentration 270 nM, RXRa partner concentration 90 nM)
# Summary of the method: as §1
# [9] = system: PPARg:RXRa 30nM:10nM, anti-RXR (NR concentration 30 nM, RXRa partner concentration 10 nM)
# Summary of the method: as §1
# [10] = system: PPARg:RXRa 90nM:30nM, anti-RXR (NR concentration 90 nM, RXRa partner concentration 30 nM)
# Summary of the method: as §1
# [11] = system: PPARg:RXRa DBDmut IVT, anti-RXR (DBD mutation: RXRa K156A/R161A, NR concentration 270 nM, RXRa partner concentration 90 nM)
# Summary of the method: as §1
# [12] = system: PPARg:RXRa IVT, anti-PPARg (NR concentration 270 nM, RXRa partner concentration 90 nM)
# Summary of the method: as §1
# [13] = system: PPARg DBDmut:RXRa IVT, anti-PPARg (DBD mutation: PPARg1 K132A/R137A, NR concentration 270 nM, RXRa partner concentration 90 nM)
# Summary of the method: as §1
# [14] = system: PPARg DBDmut IVT, anti-PPARg (DBD mutation: PPARg1 K132A/R137A, NR concentration 270 nM)
# Summary of the method: as §1
# [15] = system: PPARg homodimer (NR concentration 180 nM)
# Summary of the method: as §1
# [16] = system: PXR:RXRa (NR concentration 270 nM, RXRa partner concentration 90 nM)
# Summary of the method: as §1
# [17] = system: PXR homodimer (NR concentration 270 nM)
# Summary of the method: as §1
# [18] = system: RARa:RXR (NR concentration 270 nM, RXRa partner concentration 90 nM)
# Summary of the method: as §1
# [19] = system: RARa homodimer (NR concentration 270 nM)
# Summary of the method: as §1
# [20] = system: RARb:RXRa (NR concentration 270 nM, RXRa partner concentration 90 nM)
# Summary of the method: as §1
Sequence,PBM binding z-score [1],PBM binding z-score [2],PBM binding z-score [3],PBM binding z-score [4],PBM binding z-score [5],PBM binding z-score [6],PBM binding z-score [7],PBM binding z-score [8],PBM binding z-score [9],PBM binding z-score [10],PBM binding z-score [11],PBM binding z-score [12],PBM binding z-score [13],PBM binding z-score [14],PBM binding z-score [15],PBM binding z-score [16],PBM binding z-score [17],PBM binding z-score [18],PBM binding z-score [19],PBM binding z-score [20]
CCTAGCAGGCAAATCTGGGTCACTCAAGGCTTGA,0.679,1.35,-0.33,0.851,-0.654,3.07,2.26,2.58,0.128,1.8,4.27,5.25,-0.619,-1.06,0.358,0.746,-0.354,0.989,-0.416,1.16
CCAGAGAGGTGAAAGGTAACTCAGTCTGGTACGC,1.97,1.72,-0.386,1.72,-0.316,4.52,6.53,6.32,4.89,6.42,3.73,4.05,0.0614,-0.0478,2.31,2.19,0.131,3.44,0.813,2.39
CGTCAAAGTTCAACGAAGGTAACGTAAAGCACGC,5.82,5.6,2.79,3.6,1.02,4.68,4.43,4.94,2.06,4.07,0.66,1.92,0.175,0.224,2.37,4.52,2.37,3.37,0.936,5.18
TAGCCTAGGTCATTCAGGGTCCAGTATAGAAAGC,4.67,4.27,0.918,3.01,0.48,3.74,1.99,2.11,0.487,1.23,1.57,2.74,0.533,0.0908,1.38,3.27,0.324,2.84,-0.0201,3.77
CCTTACGGGTCACTGAGAGGTTATAGCATTTGGA,5.67,4.71,0.946,3.9,-0.26,5.58,4.88,4.87,1.69,3.68,3.25,3.46,0.696,-0.194,3.62,5.18,0.124,5.88,1.03,4.1
GCAGACAGGTGAAATGCAGGTAACTCAGGGTGGC,-0.157,0.0887,-0.625,-0.157,-0.898,1.23,0.71,0.196,-0.445,0.00263,1.43,1.14,-0.233,-1.24,-0.0768,-0.249,0.00173,0.324,-0.661,0.683
GCTCGTAGATCAAGGTTAAGAAAGACTAAGCTAA,-0.496,0.698,-0.704,0.341,-1.05,1.03,-0.16,0.485,-0.162,0.0383,-0.49,-0.249,-1.42,-0.839,-1.01,0.125,-0.272,0.412,-0.428,0.601
ATTTCTAGGTAAAGATAGTTCAGTGAATGCAAAT,0.355,4.21,0.857,1.02,0.567,1.39,1.3,1.27,0.883,1.07,4.34,3.44,1.56,1.86,1.56,1.08,1.16,0.625,1.49,0.8
TCTGCTATGTCAGTTGGTCAGCTAACGAGCTGCC,-0.167,-0.237,-1.15,-0.392,-0.0439,-0.108,-0.623,0.446,0.854,0.78,0.621,0.807,-0.394,0.0922,-0.53,-0.0982,-1.36,-0.0374,-1.02,0.481
CTTCCAAGGTGAACAAGGTCGTTGATTACTATTC,1.17,1.18,0.234,1.67,-0.522,2.49,0.855,1.31,0.0258,0.487,2.37,2.58,0.501,-0.605,0.985,2.6,1.19,1.97,-0.158,2.18
CCTACTGGGCCTTCAGGTCATTGATATCAACGTT,1.24,0.751,0.919,1.3,-0.3,1.93,0.682,1.85,0.024,1.09,2.17,2.64,0.207,0.0216,1.5,1.47,0.552,1.5,-0.361,1.7
CGTTACGGGTCACTCCAGGTTATAGCATCGGAGT,4.94,7.62,1.6,5.34,-0.0358,4.67,3.44,4.08,1.42,2.69,2.91,3.75,0.311,-0.48,1.14,5.09,0.162,3.59,0.11,3.66
AGAACGAGAGCACGCTGAGTTGATAGCAGAGTAG,-0.802,-0.854,-0.51,-0.91,-1.27,-0.425,0.523,-0.601,-0.701,-0.842,0.0563,-0.2,-0.0826,-0.875,-0.952,-0.515,-0.415,-0.666,-1.23,-0.39
CGTCAAAGTTCAGGGTAACGTAACAGAAAGCAGC,4.15,3.51,1.23,2.3,0.634,3.48,3.14,3.57,1.26,2.42,0.483,1.35,0.319,0.192,2.87,2.66,1.67,2.17,1.09,4.33
